Test results as given in PubChem BioAssay (Tox21).
Inconclusive results are not listed. Where a call stands in place of a potency, no number is given. Calls of active or inactive are those of the source. Unless noted, calls follow the shape of the full dose curve. Starred links: 1 amine or outer side, 2 acyl side, 3 side chain; linkers in the order of their positions; H or OH if unused. Positions of bridges follow the written chain, without caps; N, C: chain ends. Non-standard residues stand in square brackets, D forms with d. Residues, ends and D or L forms follow the SMILES beside them. *: point of attachment. X5 = NC1=N[C@@H]([C@H](N[*:1])C(=O)[*:2])C[C@H](O)N1; ΔAla(Z-3-ureido) = NC(=O)N/C=C(\N)C(=O)O; β3hOrn = NCCC[C@H](N)CC(=O)*; Dap = NC[C@H](N)C(=O)O

Molecular target: Estrogen receptor (Homo sapiens) (UniProt P03372)
Sequence (P03372 whole entry, looked up): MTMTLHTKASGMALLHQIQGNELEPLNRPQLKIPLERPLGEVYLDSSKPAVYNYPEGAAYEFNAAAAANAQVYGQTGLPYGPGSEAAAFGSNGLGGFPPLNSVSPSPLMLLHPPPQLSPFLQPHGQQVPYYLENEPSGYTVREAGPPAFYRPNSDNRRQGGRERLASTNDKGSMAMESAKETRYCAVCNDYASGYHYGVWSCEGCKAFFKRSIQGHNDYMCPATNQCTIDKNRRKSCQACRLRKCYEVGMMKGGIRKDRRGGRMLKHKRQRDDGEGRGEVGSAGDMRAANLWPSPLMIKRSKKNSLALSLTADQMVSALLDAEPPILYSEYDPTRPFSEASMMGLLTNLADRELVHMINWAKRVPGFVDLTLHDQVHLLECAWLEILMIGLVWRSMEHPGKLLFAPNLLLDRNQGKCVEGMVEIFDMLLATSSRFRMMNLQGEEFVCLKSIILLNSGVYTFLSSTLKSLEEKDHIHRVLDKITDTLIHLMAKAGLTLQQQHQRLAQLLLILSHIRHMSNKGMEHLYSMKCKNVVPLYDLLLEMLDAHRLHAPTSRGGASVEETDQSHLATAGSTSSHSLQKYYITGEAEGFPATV
Test: qHTS assay to identify small molecule antagonists of the estrogen receptor alpha (ER-alpha) signaling pathway (AID 743069; active = well fitted curve in the direction sought with a large enough effect in the signal ratio in the repeat runs, not every such curve was filed as active; the % refers to the signal ratio)
Settings: HEK293 ER-alpha-UAS-bla, beta-lactamase ratio, antagonist mode; series mostly up to 69.4 µM
How it was run: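 HEK293 cells stably carrying an ER-alpha-UAS-bla beta-lactamase reporter were pre-cultured overnight in 2% charcoal-stripped FBS medium. Test compounds in DMSO were added together with 17beta-estradiol for 18 hr at 37C. Read-out was fluorescence after 2 hr with LiveBLAzer B/G FRET substrate at room temperature.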

SMILES	Potency
CCCCCCCCCCCCCCCCCC(=O)OCCO	inactive
COc1cc(S(C)=O)ccc1-c1nc2ncccc2[nH]1 (stereo not drawn)	inactive
c1ccc2c(CCC3CCNCC3)c[nH]c2c1	inactive
O=c1[nH]cnc2[nH]cc(CN3CCCCC3)c12	inactive
CNC[C@@H]1CC[C@@H](N)[C@@H](O[C@H]2[C@H](O)[C@@H](O[C@H]3OC[C@](C)(O)[C@H](NC)[C@H]3O)[C@H](N)C[C@@H]2N)O1	inactive
C[N+](C)(CCCCCC[N+](C)(C)C1c2ccccc2-c2ccccc21)C1c2ccccc2-c2ccccc21	inactive
Nc1ncnc(Nc2ccc(Cl)cc2)n1	inactive
CCCC(=O)N1CCCN(c2nc(N)c3cc(OC)c(OC)cc3n2)CC1	inactive
OCC(O)COc1ccc(Cl)cc1 (stereo not drawn)	inactive
CC(=O)OC[C@H]1O[C@@H](O[C@H]2[C@H](O)[C@@H](OC(=O)c3ccccc3C(=O)O)[C@H](O)O[C@@H]2COC(C)=O)[C@H](O)[C@@H](OC(=O)c2ccccc2C(=O)O)[C@@H]1O	inactive
C#CCC(Cc1cnc2nc(N)nc(N)c2n1)c1ccc(C(=O)N[C@@H](CCC(=O)O)C(=O)O)cc1 (stereo partly drawn)	inactive
CCN(CC)c1ccc(N=Nc2ccc(S(=O)(=O)N(C)C)cc2)c(S(=O)(=O)NCC[n+]2ccccc2)c1	inactive
O=C[C@H](O)[C@@H](O)[C@H](O[C@H]1O[C@H](CO)[C@@H](O[C@H]2O[C@H](CO)[C@@H](O)[C@H](O)[C@H]2O)[C@H](O)[C@H]1O)[C@H](O)CO	inactive
CC1(C)S[C@@H]2[C@H](NC(=O)C(C(=O)Oc3ccc4c(c3)CCC4)c3ccccc3)C(=O)N2[C@H]1C(=O)O (stereo partly drawn)	inactive
CCCCCCCCCCCCCCCC(=O)OC[C@@H](COP(=O)([O-])OCC[N+](C)(C)C)OC(=O)CCCCCCCCCCCCCCC	inactive
CCCCCCCCCCCCCCCCCCOP(=O)([O-])OC1CC[N+](C)(C)CC1	inactive
CO[C@H]1[C@@H](O)[C@H](N)[C@@H](O[C@H]2O[C@H]([C@H](C)N)CC[C@H]2N)[C@H](O)[C@@H]1N(C)C(=O)CN	inactive

Tested on: not listed separately
Test: qHTS assay to identify small molecule antagonists of the estrogen receptor alpha (ER-alpha) signaling pathway - cell viability counter screen (AID 743074); also: nearly all actives have a fitted effect of over 45% in size
Settings: ERalpha-bla HEK293 viability, CellTiter-Glo luminescence, 18 h; series mostly up to 69.4 µM

SMILES	Potency
C=C1c2c(Cl)ccc(O)c2C(O)=C2C(=O)[C@]3(O)C(O)=C(C(N)=O)C(=O)[C@@H](N(C)C)[C@@H]3[C@@H](O)[C@H]12	inactive
O=P(O)(O)C(O)(Cc1cnc2ccccn12)P(=O)(O)O	inactive
CN[C@@H]1[C@@H](O)[C@@H](O[C@@H]2[C@@H](O)[C@H](OC3OC(CN)=CCC3N)[C@@H](N)C[C@H]2N)OC[C@]1(C)O (stereo partly drawn)	inactive
Cc1cc(Nc2ccccc2C(=O)O)ccc1Cl	inactive
NCCCC[C@H](NC(=O)[C@@H]1CCCN1C(=O)[C@@H]1CSSC[C@H](N)C(=O)N[C@@H](Cc2ccccc2)C(=O)N[C@@H](Cc2ccccc2)C(=O)N[C@@H](CCC(N)=O)C(=O)N[C@@H](CC(N)=O)C(=O)N1)C(=O)NCC(N)=O	inactive
O=C(O)c1ccc(OCCn2ccnc2)cc1	inactive
CN(CCO)CC(O)Cn1cnc2c1c(=O)n(C)c(=O)n2C (stereo not drawn) (tested in a mixture with another compound)	inactive
Nc1ccn(C[C@@H](CO)OCP(=O)(O)O)c(=O)n1	inactive
CN=C(NC)NCc1ccccc1	inactive
Nc1ncnc(Nc2ccc(Cl)cc2)n1	inactive
O=P(O)(O)OC(Cn1cncn1)(Cn1cncn1)c1ccc(F)cc1F	inactive
C[C@]12C=CC(=O)C=C1CC[C@@H]1[C@@H]2[C@@H](O)C[C@@]2(C)[C@H]1CC[C@]2(O)C(=O)COC(=O)CCC(=O)O	inactive
CCCC(=O)N1CCCN(c2nc(N)c3cc(OC)c(OC)cc3n2)CC1	inactive
C[C@]12CCC(=O)C=C1CC[C@@H]1[C@@H]2[C@@H](O)C[C@@]2(C)[C@H]1CC[C@]2(O)C(=O)COP(=O)(O)O	inactive
Cc1ccccc1CNc1ncnc2c1ncn2[C@@H]1O[C@H](CO)[C@@H](O)[C@H]1O	inactive
CCC(C)C(C(=O)OCC[N+](C)(CC)CC)c1ccccc1 (stereo not drawn)	inactive
CCOC(=O)[C@H](CCc1ccccc1)N[C@H]1CCCN2CCC[C@@H](C(=O)O)N2C1=O	inactive
CCN(CC)c1ccc(N=Nc2ccc(S(=O)(=O)N(C)C)cc2)c(S(=O)(=O)NCC[n+]2ccccc2)c1	inactive
NCCC[C@H](N)CC(=O)N[C@H]1CNC(=O)[C@H]([C@H]2C[C@H](O)NC(N)=N2)NC(=O)/C(=C/NC(N)=O)NC(=O)[C@H](CO)NC(=O)[C@H](CO)NC1=O (β3hOrn-[Dap]SS[ΔAla(Z-3-ureido)][X5]; lactam 1-C)	inactive
CC(=O)N[C@@H](CC(=O)N[C@@H](CCC(=O)O)C(=O)O)C(=O)O	inactive
CC1(C)S[C@@H]2[C@H](NC(=O)C(C(=O)Oc3ccc4c(c3)CCC4)c3ccccc3)C(=O)N2[C@H]1C(=O)O (stereo partly drawn)	inactive
CC(=O)OCC(=O)[C@@]1(O)[C@H](C)C[C@H]2[C@@H]3C[C@H](F)C4=CC(=O)C=C[C@]4(C)[C@H]3[C@@H](O)C[C@@]21C	inactive
C[C@H]1C[C@H]2[C@@H]3CCC4=CC(=O)C=C[C@]4(C)[C@@]3(F)[C@@H](O)C[C@]2(C)[C@@]1(O)C(=O)CCl	inactive
C[C@]12CC[C@@H]3c4ccc(OS(=O)(=O)O)cc4CC[C@H]3[C@@H]1CCC2=O	inactive
Cc1c(O)cc2c(c1C)O[C@](C)(CCC[C@H](C)CCC[C@H](C)CCCC(C)C)CC2	inactive
C=C1CC2C3CCC4=CC(=O)C=C[C@]4(C)[C@@]3(F)[C@@H](O)C[C@]2(C)[C@@]1(O)C(=O)COC(C)=O (stereo partly drawn)	inactive
